From PubChem BioAssay AID1851 (National Center for Advancing Translational Sciences (NCATS), 2009)
The campaign covered roughly 16,000 compounds. About 5,700 (36%) were called active. About 24% were inconclusive and are not listed. This is one part of the list. A number with no mark means an inactive call. The call rests on the fitted dose curve; in most records, active means well fitted curve in the direction sought with a large enough effect; inconclusive means small, poorly fitted or top-dose-only effect, or effect the other way; inactive means no such curve, though single readings can be large or run the other way.

These compounds were tested against Cytochrome P450 1A2 (Homo sapiens) (UniProt P05177) (assay: Cytochrome panel assay with activity outcomes). Conditions: recombinant CYP, pro-luciferin dealkylation, luminescence, p450-cyp1a2; series mostly up to 57.1 µM; activity, negative = inhibition: at the top concentration.
Cytochrome P450 1A2 (Homo sapiens), sequence (P05177 whole entry, looked up): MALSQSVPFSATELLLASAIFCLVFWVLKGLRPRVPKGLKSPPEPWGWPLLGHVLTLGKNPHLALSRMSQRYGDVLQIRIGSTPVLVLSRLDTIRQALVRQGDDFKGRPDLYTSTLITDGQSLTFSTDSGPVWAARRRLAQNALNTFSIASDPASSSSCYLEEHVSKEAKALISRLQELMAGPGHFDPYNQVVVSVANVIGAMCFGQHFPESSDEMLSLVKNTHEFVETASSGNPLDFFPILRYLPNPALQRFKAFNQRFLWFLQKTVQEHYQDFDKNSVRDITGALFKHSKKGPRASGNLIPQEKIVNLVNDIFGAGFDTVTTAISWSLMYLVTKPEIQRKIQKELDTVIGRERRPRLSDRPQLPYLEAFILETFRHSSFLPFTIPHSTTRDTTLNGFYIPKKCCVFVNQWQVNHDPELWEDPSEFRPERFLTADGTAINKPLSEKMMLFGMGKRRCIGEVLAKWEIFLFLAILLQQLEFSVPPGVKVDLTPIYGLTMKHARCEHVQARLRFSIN
On the % scale 0 is the no-effect control and ±100 the full control effect.

Row | Structure (SMILES) | AC50 | activity, negative = inhibition
1 | Fc1ccc2nc(Nc3nc4c(s3)CCCC4)sc2c1 | 1.58 µM (active) | –
2 | CC(=O)OC[C@H]1O[C@@H](O/N=C(\C)CCN2CCc3nc(-c4ccccc4)c(-c4ccccc4)cc3C2)[C@H](OC(C)=O)[C@@H](OC(C)=O)[C@H]1OC(C)=O | – | -0.893% [at 11.4 µM]
3 | O=C(/C=C/c1ccc(Cl)cc1)NCCN1CCOCC1 | – | -28.6%
4 | COc1ccc(-n2nnnc2SCC(=O)Nc2ccccc2)cc1 | 6.31 µM (active) | –
5 | CCOC(=O)N1CCC(NC(=O)CCC(=O)N2CCOc3ccccc32)CC1 | – | -14.2%
6 | CC1CSc2nc3sc4c(c3c(=O)n21)CCCC4 (stereo unspecified) | 3.55 µM (active) | –
7 | COc1ccc(/C=C2\SC(=O)N(CCNC(=O)C3CC(=O)N(c4ccccc4)C3)C2=O)cc1 (stereo unspecified) | – | -15.8%
8 | CN(CC(=O)O)Cc1c(O)c(Cl)cc(Cl)c1Cl | – | -0.983% [at 2.29 µM]
9 | CCCCC(=O)NCCc1c(Cc2ccccc2)[nH]c2ccccc12 | 3.16 µM (active) | –
10 | N#Cc1ccc(CN2CCC3(CC2)CCN(C(=O)c2cc(C(F)(F)F)cc(C(F)(F)F)c2)CC3)cc1 | – | -8.67%
11 | CCc1ccc(N(C(=O)c2csnn2)C(C(=O)NCc2ccccc2)c2ccco2)cc1 (stereo unspecified) | – | -15.1%
12 | COCCn1c(=O)c(-c2ccccc2)nc2cnc(Oc3ccccc3)nc21 | 1.58 µM (active) | –
13 | CCCCC(=O)OCc1cn(-c2ccc(Cl)cc2)nn1 | 0.447 µM (active) | –
14 | CCCCCc1nc2c(C#N)c(-c3ccc(Cl)cc3)ccn2n1 | 8.91 µM (active) | –
15 | CCCNc1nc(NCC)nc(OC)n1 | 11.2 µM (active) | –
16 | CCC(C)C(NC(=O)OCc1ccccc1)C(=O)OCN1C(=O)c2ccccc2C1=O (stereo unspecified) | – | -13.3%
17 | O=C(c1cnccn1)N1CCC2(CC1)CN(c1ccccc1)C2 | inactive | –
18 | Cc1ccc(S(=O)(=O)O/N=C2/CCCc3occc32)cc1 | – | -10%
19 | Brc1ccc(/C=C/C=N/Nc2nc3ccccc3s2)cc1 | 2.24 µM (active) | –
20 | CN1CCC2(CC1)CCN(C(=O)c1ccncc1)CC2 | – | 0.859%
21 | Clc1ccccc1C(Nc1cnccn1)Nc1cnccn1 | – | -18% [at 2.29 µM]
22 | CN(Cc1ccco1)c1nc(-c2cccnc2)nc2ccccc12 | 0.316 µM (active) | –
23 | CN(C)N1C(N)=C(C#N)C(c2cccnc2)C2=C1CC(C)(C)CC2=O (stereo unspecified) | – | -4.23%
24 | O=c1c2ccc([N+](=O)[O-])c3cccc(c32)c2nc3ccccc3n12 | 3.55 µM (active) | –

Row | Structure (SMILES) | AC50 | activity, negative = inhibition
25 | Cn1c(=O)c2[nH]c(CSCc3ccccc3)nc2n(C)c1=O | – | -15.4% [at 2.29 µM]
26 | CO[C@H]1COC(=O)[C@@H](C)COC(=O)[C@@H](Cc2ccccc2)NC(=O)C/C=C\[C@H]1C | – | 4.52% [at 11.4 µM]
27 | N#Cc1cccc(NC(=O)N2CC[C@@]3(CCCN(C(=O)c4ccco4)C3)C2)c1 | – | -9.82%
28 | CCCS(=O)(=O)N1CCCC(C(=O)N2CCN(C(=O)OCC)CC2)C1 (stereo unspecified) | 10 µM (active) | –
29 | CN(C)c1ncc2nc(-c3ccc(F)cc3)c(=O)n(C[C@H]3CCCO3)c2n1 | 2.51 µM (active) | –
30 | CCCCn1nc2cc(C(=O)NCC3CC3)ccc2c1OCC | – | -28.4%
31 | Cc1cccc(NC(=O)c2ccc([N+](=O)[O-])o2)n1 | 5.01 µM (active) | –
32 | O=C1CC[C@H](N2C(=O)c3ccccc3C2=O)C(=O)N1 | inactive | –
33 | Cn1cc(-c2nc3cncnc3n(CCN)c2=O)c2ccccc21 | 6.31 µM (active) | –
34 | c1cncc(-c2nc(N3CCNCC3)c3ccccc3n2)c1 | 2.51 µM (active) | –
35 | CCOC(=O)N1CCN(C(=O)c2ccc(Cl)c(S(=O)(=O)N3CCOCC3)c2)CC1 | 6.31 µM (active) | –
36 | COCCn1c(=O)c(-c2ccccc2)nc2cnc(OC)nc21 | 1 µM (active) | –
37 | CC(C)C[C@H](NC(=O)[C@@H]1O[C@H]1C(=O)O)C(=O)NCCCCN=C(N)N | – | -9.37%
38 | COC(=O)N1CCC[C@@]2(CCN(c3ccccn3)C2)C1 | 15.8 µM (active) | –
39 | CC(C)CNS(=O)(=O)c1cc(C(=O)N2CC(C)OC(C)C2)c(Cl)cc1Cl (stereo unspecified) | – | 2.27%
40 | O=C(NCC1CCCO1)C1CCC(=O)N1CCc1ccccc1 (stereo unspecified) | – | -5.31%
41 | COC(=O)C(Cc1c[nH]c2ccccc12)NC(=O)C(C)C (stereo unspecified) | – | -15.1%
42 | CC1CCN(C(=O)Nc2ccc3nsnc3c2)CC1 | 11.2 µM (active) | –
43 | CNc1ccnc(-c2ccccc2C)n1 | 5.01 µM (active) | –
44 | O=C(O)c1cccc(CN2CCCCC2)c1 | – | -16.7% [at 11.4 µM]
45 | CN(C)CCCNc1ncnc2nc[nH]c12 | – | -16.6% [at 11.4 µM]
46 | CCOc1cc(NC(=O)c2ccccc2[N+](=O)[O-])c(OCC)cc1NC(=O)CC(C)C | – | -11.8%
47 | Cc1ccccc1-c1nccc(-n2ccnc2)n1 | 0.0794 µM (active) | –
48 | CC(=O)Nc1ccc(N2CCCCC2)c(C(=O)Nc2cccc(C)c2)c1 | 14.1 µM (active) | –

Row | Structure (SMILES) | AC50 | activity, negative = inhibition
49 | CCN1C(=O)[C@H]2[C@H]3[C@H](O)[C@H](O)C/C(=N/OC)[C@@H]3CC[C@@H]2C1=O | – | -3.89% [at 11.4 µM]
50 | C/C(=N\NC(=O)c1[nH]c2c([N+](=O)[O-])cc(C)cc2c1-c1ccccc1)c1cccnc1 | 1.26 µM (active) | –
51 | O=C(COC(=O)c1cnccn1)NCc1ccccc1 | 22.4 µM (active) | –
52 | C[N+]1(CC(=O)OCCCc2ccccc2)CCOCC1 | – | 9.57%
53 | COc1cccc(-c2nccc(NCc3ccccc3OC)n2)c1 | 1.26 µM (active) | –
54 | O=C1c2ccccc2C(=O)N1CCCCN(C(=O)c1cccc([N+](=O)[O-])c1)c1ccc(Cl)cc1 | – | -14.2%
55 | CCOC(=O)c1c(C)n(C)c2ccc(OC(=O)c3ccco3)cc12 | 0.355 µM (active) | –
56 | COc1ccc(Cc2ccccc2C(=O)O)c2ccccc12 | – | 2.81% [at 2.29 µM]
57 | COc1ccc(C=Nc2c(O)ccc3ccccc23)cc1OC | 0.251 µM (active) | –
58 | O=C1[C@@H]2[C@H]3[C@H](O)[C@H](O)C/C(=N/OCc4ccccc4)[C@@H]3CC[C@H]2C(=O)N1c1ccc(F)cc1F | – | 4.37% [at 11.4 µM]
59 | O=C1C2C3C=CC(C2C(=O)N1CN1CCOCC1)C1C2C(=O)N(CN4CCOCC4)C(=O)C2C31 (stereo unspecified) | – | -7.11% [at 11.4 µM]
60 | COc1ccc(-c2nc(N)c3ncn([C@H]4O[C@@H](CO)[C@@H](O)[C@@H]4O)c3n2)cc1 | – | -13% [at 2.29 µM]
61 | Cc1cc(C(C)(C)C)cc(C)c1CC1=NCCN1 | – | 9.92%
62 | CN1CCN(c2ncc3nc(-c4cc(F)cc(F)c4)c(=O)n(CCc4ccccc4)c3n2)CC1 | – | -16.9%
63 | Cc1nonc1NC(=O)OCCN1CCOC1=O | – | -12.4%
64 | N#Cc1cccc(-c2nc(NCCN3CCOCC3)c3ccccc3n2)c1 | 1 µM (active) | –
65 | Cc1ccc2c(CC(=O)OCc3cc(=O)n4c(n3)sc3ccccc34)coc2c1 | 8.91 µM (active) | –
66 | CCOC(=O)C1=C(CSc2nc(-c3ccccc3)ccc2C#N)OC(N)=C(C#N)C1c1ccc(OC)cc1 (stereo unspecified) | 2 µM (active) | –
67 | Clc1cccc(Nc2ncnc3ccc(Br)cc23)c1 | 0.562 µM (active) | –
68 | C=CC[C@@H]1C=C[C@H](O/N=C2\c3cc(OC)ccc3O[C@H](c3cccc(OC)c3)[C@H]2O)[C@H](CO)O1 | – | -7.04% [at 11.4 µM]
69 | O=[N+]([O-])c1ccc(N2CCC(=NOCc3ccc(Cl)cc3)CC2)cc1 | – | -21.2%
70 | O=C(O)C(Cc1ccccc1-c1ccccc1)C(=O)O | – | -6.71% [at 11.4 µM]
71 | COC(=O)[C@@H]1CC[C@H](C)[C@@H](c2ccc(C)cc2)N1C(=O)c1ccc(/C=N\OC[C@@H](O)[C@H]2O[C@H]3OC(C)(C)O[C@H]3[C@@H]2O)cc1 | – | -5.97% [at 11.4 µM]
72 | COc1cc(NC(=O)c2c(F)cccc2F)nc(OC)n1 | 20 µM (active) | –

Row | Structure (SMILES) | AC50 | activity, negative = inhibition
73 | N#CCCn1c(=O)c(-c2cc(F)cc(F)c2)nc2cnc(Oc3ccccc3)nc21 | 2 µM (active) | –
74 | Cc1ccc(C(=O)N2CCN(c3ccc(C(F)(F)F)cn3)CC2)cc1 | 14.1 µM (active) | –
75 | COc1cccc(-c2cncnc2NC2CCNCC2)c1 | – | -19.7%
76 | CC1(C)S[C@@H]2[C@H](NC(=O)[C@@H](N)c3ccccc3)C(=O)N2[C@H]1C(=O)O[C@H]1OC(=O)c2ccccc21 | – | -13% [at 25.6 µM]
77 | Cc1cc(C)n(-c2nc(SCCN(C)C)c3c4c(sc3n2)CCCC4)n1 | 14.1 µM (active) | –
78 | Cc1ccc(S(=O)(=O)N(C)CC(=O)O/N=C(\N)c2ccccn2)cc1 | – | -5.85%
79 | COc1ccc(C(=O)N2CCC[C@@]3(CCN(Cc4ccc(C#N)cc4)C3)C2)cc1 | – | -20.7%
80 | O=[N+]([O-])c1cc(C(F)(F)F)ccc1NCCCCNS(=O)(=O)c1ccc2ccccc2c1 | – | -31.8%
81 | Cc1c(C=O)c2ccccn2c1C(=O)c1ccncc1 | 1.12 µM (active) | –
82 | COc1c(Cl)cc(Cl)cc1CNCCNCC(C)O (stereo unspecified) | 11.2 µM (active) | –
83 | CCn1c2ccccc2c2cc(/C=N/n3cn[nH]c3=S)ccc21 | 2.82 µM (active) | –
84 | Cc1cc(=Nc2ccc3c(c2)c(N)cc(C)[n+]3C)nc(N)n1C | – | -5.28% [at 2.29 µM]
85 | CN(C)Cc1ccccc1-c1nccc(N(C)C)n1 | 12.6 µM (active) | –
86 | CC(C)Oc1ccc2c(=O)c3cc(C(=O)O)ccc3oc2c1 | – | -20.5%
87 | CN(C)c1ncc2nc(-c3ccc(F)cc3)c(=O)n(C)c2n1 | 1.58 µM (active) | –
88 | COC(=O)c1[nH]c2cc(OC)ccc2c1NC(=O)c1ccc2c(c1)OCO2 | 2.51 µM (active) | –
89 | CCCN=Cc1c(CCC)[nH]n(-c2nc3ccccc3s2)c1=O | 0.562 µM (active) | –
90 | O=C(NNS(=O)(=O)c1ccc(Cl)cc1)NC1CCCCC1 | – | 5.14%
91 | O=C(Nc1ccccc1[N+](=O)[O-])C1C(c2ccccc2)=C1c1ccccc1 | – | -16.5%
92 | CON1C(=O)C(=O)N(OC)C2CCCCC21 (stereo unspecified) | – | 14%
93 | CC(=O)Nc1ccc2nc(C3CCCCC3)[nH]c2c1 | – | -30%
94 | COCCn1c(=O)c(C)nc2cnc(Nc3cccc(OC)c3)nc21 | 1 µM (active) | –
95 | O=C(N/N=C/c1ccc(Cl)cc1Cl)c1cccc(F)c1 | 1.78 µM (active) | –
96 | O=C(Nc1cccnc1)c1ccc2snnc2c1 | 0.0631 µM (active) | –
